# Assay results from ChEMBL document CHEMBL3988442, “University of Dundee, Small-Polar-MMV Screening Library” (2021).
# Out of some 69,000 compounds screened, about 1,000 (1.4%) showed an effect of 50% or more. What follows is part of a selection rich in strong results, with near analogues and random picks from the rest.
# Test system: Leishmania donovani
# Test: Leishmania intramacrophage assay
# Assay type: functional, organism-based
# Parameters: scale not given: in the data most compounds retested in dose-response had high values
structure (smiles),measurement,setting,value
CCNC(=O)[C@@H]1CCCN1C1(C(=O)NC)CCCCC1.Cl,Percent Effect,"30.3 µM, […]",-2.22%
O=C(c1ccc[nH]1)N1CCCC(c2cc(C(F)(F)F)[nH]n2)C1 (stereo unspecified),Percent Effect,"30 µM, 30.03 µM",44.22%
O=C(c1cc(Cl)c[nH]1)N1CCCC(c2cc(C(F)(F)F)[nH]n2)C1 (stereo unspecified),Percent Effect,30 µM,52.35%
O=C(c1cc[nH]n1)N1CCCC(c2cc(C(F)(F)F)[nH]n2)C1 (stereo unspecified),Percent Effect,30 µM,-11.08%
N#Cc1c(CN2CCCCC2Cn2cncn2)cn2ccccc12 (stereo unspecified),Percent Effect,"30.3 µM, […]",-0.3662%
CCNC(=O)[C@@H]1C[C@H](N)CN1Cc1ccc(Sc2ccc(C)cc2)o1,Percent Effect,"30.3 µM, […]",-2.33%
Cc1ccc(C(=O)NCCS(=O)(=O)N2CCSCC2)o1,Percent Effect,"30.3 µM, […]",-11.12%
CNC(=O)N1CC[C@H]2N(C)CC[C@@]2(C(=O)Nc2ccccc2)CC1,Percent Effect,"30 µM, 30.03 µM",11.56%
CC(C)(C)OC(=O)N[C@@H]1C[C@@H](O)CN(C(=O)c2cccc(F)c2)C[C@H]1O,Percent Effect,"30.3 µM, […]",29.87%
Cc1ccc(OCC2CCCN(c3cc(C(N)=O)ccn3)C2)cc1 (stereo unspecified),Percent Effect,"30.3 µM, […]",60.08%
Cc1cccc(CN2CCc3ncnc(N4CCOCC4)c3CC2)n1.O=C(O)C(F)(F)F,Percent Effect,"30 µM, 30.03 µM",-4.013%
Cc1c(C(=O)O)cnn1-c1ccc(-c2nc(C3CC3)no2)cn1,Percent Effect,"30.3 µM, […]",11.33%
Cc1nc(C)n(CCNC2CCN(c3ncnc4c(C)csc34)CC2)n1,Percent Effect,"30.3 µM, […]",-18.48%
Cc1nnc([C@@]23CCO[C@@H]2CCN(S(=O)(=O)c2ccccc2)C3)o1,Percent Effect,"30.3 µM, […]",56.06%
N[C@@H]1CCCN(C(=O)Cc2c[nH]c3ccccc23)[C@H]1c1ccccc1F,Percent Effect,"30.3 µM, […]",38.86%
Cc1cc(N2CCN(C(=O)[C@@H]3C[C@@H]4C=C[C@H]3C4)CC2)nc2ccccc12,Percent Effect,"30.3 µM, […]",19.09%
CC1c2ncc(COCC3CC3)n2CCN1C.O=C(O)C(F)(F)F (stereo unspecified),Percent Effect,"30.3 µM, […]",11.79%
Cc1ncnc(NCC(C)N(C)c2ccccc2)c1C (stereo unspecified),Percent Effect,"30.3 µM, […]",57.28%
CC(C)COc1cccc(-c2nc3c([nH]2)CCNC3)c1,Percent Effect,"30.3 µM, […]",95.75%
Cc1c(-c2cc(C(F)(F)F)nc(N3CCC(N)CC3)n2)cnn1C,Percent Effect,"30.3 µM, […]",81.41%
COCCN1CCCCC12CC(=O)N(c1ccccc1OC)C2.O=C(O)C(F)(F)F (stereo unspecified),Percent Effect,"30.3 µM, […]",20.15%
Cc1nc(N)ncc1C(=O)N1CCCC(CCc2ccc(F)c(F)c2)C1 (stereo unspecified),Percent Effect,"30.3 µM, […]",6.718%
Cc1nc(C)c(C)c(N2CCC(NCCOc3ccccc3)CC2)n1,Percent Effect,"30.3 µM, […]",58.55%
COCCNc1nc2c(c(NCC3CCOC3)n1)CCNCC2 (stereo unspecified),Percent Effect,"30.3 µM, […]",32.27%
COc1ccc(C2CCCN2C(=O)c2ccc(=O)n(C)c2)cc1OC (stereo unspecified),Percent Effect,"30.3 µM, […]",-9.758%
COc1ccccc1N1CC(NC(=O)Cn2cc(C(C)C)nn2)CC1=O (stereo unspecified),Percent Effect,"30.3 µM, […]",-4.218%
Nc1cc(N2CCCC(COc3ccc(F)cc3)C2)nc(N)n1 (stereo unspecified),Percent Effect,"30.3 µM, […]",-15.02%
Cc1ccc(CNC2(Cc3cc(CC(C)C)on3)COC2)o1,Percent Effect,"30.3 µM, […]",-12.32%
O=C1CC(c2cccnc2)c2c(c(C(=O)O)cn2-c2ccc(Cl)cc2)N1 (stereo unspecified),Percent Effect,"30.3 µM, […]",19.15%
Cc1nc(CN2CCCC2c2[nH]ncc2C(=O)N(C)C)cs1 (stereo unspecified),Percent Effect,"30.3 µM, […]",17.56%
Cc1noc(C)c1CN(C)Cn1c(=O)n(C)c2ccccc21,Percent Effect,"30.3 µM, […]",5.674%
Cc1cccc(CN2CCc3ncnc(N4CCCC4)c3CC2)n1.O=C(O)C(F)(F)F,Percent Effect,"30.3 µM, […]",43.68%
Cc1ccccc1CC1(C(=O)O)CCCN(c2ncnc3[nH]ccc23)C1 (stereo unspecified),Percent Effect,"30.3 µM, […]",-3.526%
CCc1c(C)sc2c1c(N)nc(=O)n2CCN(C)C,Percent Effect,"30.3 µM, […]",-18.16%
CC(=O)N1C[C@H]2C3(CCN(S(C)(=O)=O)CC3)CC[C@@]2(C(=O)N(C)C)C1,Percent Effect,"30.3 µM, […]",-12.02%
O=C(COCCOc1ccccc1)NC1CCN(c2ncccn2)CC1,Percent Effect,"30.3 µM, […]",21.86%
Cc1nc2c(c(NCCc3nc4c(s3)CCCC4)n1)CCNCC2,Percent Effect,"30.3 µM, […]",49.04%
Cc1cnc(N2CC[C@@H]3O[C@@H](COCC(=O)N(C)C)CC[C@@H]32)nc1.O=C(O)C(F)(F)F,Percent Effect,"30.3 µM, […]",58.41%
Cc1nc(CN2CCc3ncnc(-c4ccccc4)c3CC2)cs1.O=C(O)C(F)(F)F,Percent Effect,"30.3 µM, […]",41.98%
c1ccc(OCCNCc2cccs2)nc1,Percent Effect,"30.3 µM, […]",46.82%
Cc1noc([C@@]23CCO[C@@H]2CCN(S(=O)(=O)c2cccnc2)C3)n1,Percent Effect,"30.3 µM, […]",57.7%
Cc1cc(Nc2ncccn2)nc(C2CCCN(CCO)C2)n1 (stereo unspecified),Percent Effect,"30.3 µM, […]",24.35%
O=C(O)C(F)(F)F.O=C([C@H]1CN(CCc2ccccc2)C[C@H]2OCC[C@@H]12)N1CCCO1,Percent Effect,"30 µM, 30.03 µM",22.49%
Cc1cccc(-n2cc(CNc3ncnc4c3CCNCC4)cn2)c1,Percent Effect,"30.3 µM, […]",61.6%
CCc1nc(N)sc1C(=O)N1CCCC(CCc2ccccc2C)C1 (stereo unspecified),Percent Effect,"30 µM, 30.03 µM",59.23%
C/N=C1\c2cc3cc(OC)ccc3n2CCN1C.Cl,Percent Effect,"30.3 µM, […]",10.14%
